Source: PubChem
Pf Dd2 inh: inhibitors of Plasmodium falciparum Dd2 growth; P. falciparum Dd2 growth, SYBR Green, 72 h; Potency, µM (highest dose often 28.9 µM), for the others: top-dose activity, negative = inhibition, hits mostly inhibitors; 120,000 compounds, 4.3% hits; AID 1347417; active means well fitted inhibition curve with a large enough effect;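 further: plate controls were DMSO vehicle for no effect and reference drug for full effect; nearly all actives have a fitted effect of over 65% in size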
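Readout: SYBR Green fluorescence, 485 nm excitation, 535 nm emission, after ~16 h lysis at 37C. Before that, Dd2-infected red cells (2.5% hematocrit) grew 72 h with compound, 29 uM top final concentration.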
An asterisk follows results filed as active; i = inactive; [ ] = remark or other dose. This excerpt belongs to a sample that is enriched for hits. Potency means the concentration at half of the fitted maximal effect.

SMILES	Pf Dd2 inh
Cc1ccc(F)c(OCC(=O)c2ccc3c(c2)N(CCCC(=O)NC2CC2)C(=O)CO3)c1	-14%
COc1ncccc1CN(Cc1cccnc1OC)C[C@H]1COCc2nc3ccc(C)cc3n21	4.5µM*
CN1CCC(C2CCN(C(=O)NC3CCCC3)C2)CC1 (centres undefined)	-17%
CC(=O)N1CCN(c2nc3c(s2)CC(C(=O)NCc2ccccc2C)CC3)CC1 (centres undefined)	i
CC(C)c1ccc(-n2cc(CN3CCCC(O)(CN(C)C)C3)cn2)cc1 (centres undefined)	6.3µM*
CCCCN(CC)CCCNC(=O)c1cn(CC(C)C)c(=O)c2c1c1ccccc1n2C	7.1µM*
O=C(c1ccccn1)N1CCCC(CN2CCCC2)CC1 (centres undefined)	26%
CCC(C)NC(=O)C1COC2(CCC(C)CC2)N1C(=O)c1cccc(C)c1 (centres undefined)	-20%
CCCn1ccnc1CN1CCCC12CCN(c1ccc(C(F)(F)F)cn1)CC2	11µM*
Cc1ccc2oc(-c3ccc(NC(=O)c4cccc(F)c4)c(C)c3)nc2c1	37%
CCNC(=O)N[C@H]1CO[C@H]2[C@@H]1OC[C@@H]2Nc1nccc(-c2ccc(OC)cc2)n1	i
Cc1ccc(-c2ccc(=O)n(C(C)C(=O)Nc3ccccc3Cl)n2)cc1C (centres undefined)	9%
COc1ccc(CC(=O)N2CCC(c3n[nH]c(=O)n3-c3ccc(C)cc3)CC2)cc1	-12%
O=C(COc1ccc(F)cc1)N1CCCC(n2cc(-c3nc(C4CC4)no3)nn2)C1 (centres undefined)	-12%
COc1ccc(CCNC(=O)c2ccc3c(c2)N(Cc2cccc(C)c2)C(=O)c2ccccc2S3(=O)=O)cc1OC	i
CCOc1ccc(-c2nonc2NC(=O)c2ccco2)cc1OCC	2.5µM*
Cc1ccc(-c2nc3c(cnn3-c3ccccc3)c(=O)n2-c2cccc(Cl)c2)cc1	-7%
Cn1ccnc1C(=O)N1CCC(N2C[C@H](O)C[C@H]2C(=O)NC2CCCCC2)CC1	-7%
CCOc1ccc(N(CC)C(=O)CCc2nc(-c3ccccc3F)no2)cc1	47%[0.594 µM]
COc1ccc(C(=O)NCC2c3cc(OC)c(OC)cc3CCN2C(=O)Nc2ccccc2F)cc1 (centres undefined)	i
CCNC(=O)N(C1CC1)C1CCOC2(CCN(C(=O)CCc3ccccc3)CC2)C1 (centres undefined)	-11%
CCOC(=O)c1ccc(N2C(=O)c3n[nH]c(-c4cccs4)c3C2c2ccc(O)c(OC)c2)cc1 (centres undefined)	53%
CCOC(=O)c1c(C)oc2nc(C)nc(NCCCN3CCN(c4ccccc4)CC3)c12	-13%
CN(c1ncccc1CNC(=O)CN1CCCC1=O)C1CCCCC1	-4%
CCOC(=O)c1c(C)[nH]c(C)c1S(=O)(=O)N1CCCC(C(=O)N2CCN(c3cccc(C)c3C)CC2)C1 (centres undefined)	0.56µM*
SMILES	Pf Dd2 inh
OCc1cccc(-c2ccc3ncc(Nc4ccccc4F)n3n2)c1	-6%[44.1 µM]
Cc1ccccc1C(=O)N1CCC2(CC1)CC(=O)N(c1ccccc1)c1ccccc1O2	i
CC(C)CCNC(=O)Cn1nc(N2CCN(c3ccccc3)CC2)ccc1=O	4%
COc1cccc(N2C(=O)NC(=NC3CCCCC3)C23CCCN(CCC(C)C)C3)c1 (centres undefined)	11µM*
COc1ccccc1NC(=O)CSc1nc(-c2cccc(Cl)c2)nc2c1Cc1c(CO)cnc(C)c1O2	7%
CN(C(=O)c1cc(C2CC2)[nH]n1)C1CCc2nn(CC3CC3)c(=O)n2CC1 (centres undefined)	19%
COc1cccc(OC)c1C(=O)Nc1nc2c(s1)CCc1ccccc1-2	21%
COc1ccc(Cc2nc3nccc(-c4ccccn4)n3n2)cc1	-18%
CN1CCCCCC(O)c2cc(C(=O)NCCC3=CCCCC3)ccc21 (centres undefined)	i
O=C(CC1CCOC2(CCN(C(=O)c3ccccc3)CC2)C1)NC1CC1 (centres undefined)	42%
CCC1=C(C(=O)OC)C(c2cccc(OC)c2OC)N2C(CC(=O)NC3CC3)=CSC2=N1 (centres undefined)	i
CC(C)n1ccnc1CN1CCc2onc(-c3ccc(Cl)cc3)c2C1	13µM*
CC(C)C(=O)N1CCN(c2nc3c(s2)CC(C(=O)NCc2ccco2)CC3)CC1 (centres undefined)	13µM*
COc1ccccc1CCNC(=O)Cc1c(C)c2c(cc(C)c3c(C)c(C)oc32)oc1=O	8%
CCCCOc1ccc(-c2nn(-c3ccccc3)cc2C2NC(=O)NC(C)=C2C(=O)OC)cc1 (centres undefined)	i
COCCNC(=O)c1ccc2c(c1)N(Cc1cccc(Cl)c1)C(=O)c1ccccc1S2=O (centres undefined)	22%
COc1cccc(-c2nc(SCC(=O)Nc3ccc4c(c3)OCCO4)c(-c3ccccc3)[nH]2)c1	-28%
COCCc1nncn1C1CCN(S(=O)(=O)c2ccc(C(F)(F)F)cc2)CC1	2%
Cc1cc2c(n1-c1ccc(C(=O)NCc3ccc(OC(C)C)cc3)cc1)CCCC2	-13%
COc1cc(F)ccc1-c1cc2c(ccn2C)c(C(=O)NCCc2cnc[nH]2)n1	-15%[44.1 µM]
COc1ccc(-c2nc(C3CC3)nc3c2CCN(Cc2ccccc2)CC3)cc1	5µM*
O=C(COc1ccc(Cl)cc1)N1CCC(Cc2nc(-c3ccccc3)no2)CC1	i
Cc1cnc(CCNS(=O)(=O)c2ccc(C#N)cc2)n1C1CC1	-13%
O=C(c1cccn2c(=O)c3cc(Cl)ccc3nc12)N1CCN(c2ccccc2F)CC1	i
COc1ccccc1NC(=O)Cn1c(SCC(=O)Nc2ccc(F)cc2)nc2ccccc21	i
SMILES	Pf Dd2 inh
Cc1ccc(C(C(=O)NCc2c(C)n[nH]c2C)N(C)C)cc1 (centres undefined)	1%
COc1ccc(CN2COc3ccc4c(C)cc(=O)oc4c3C2)cc1	10µM*
CCC(CC)C(=O)N1CCC2(CC1)C(=O)N(C)c1ccccc12	i
COc1ccccc1N1CCN(C(=O)c2cc(-c3ccccc3O)on2)CC1	10%
CCC(C(=O)NC1CCN(c2cnn(C)c(=O)c2)CC1)c1ccccc1 (centres undefined)	-1%
Cn1cnnc1CC1CCN(C(=O)c2ccccc2F)CC1	-23%
CC(C(=O)NCC1CCN(Cc2ccc(F)cc2)CC1)C1CCOCC1 (centres undefined)	13%
CC(C)c1ccc(NC(=O)C2(C)CCCCC(=O)N2)cc1 (centres undefined)	-19%
COC(=O)c1ccc2nc(C[C@@H]3C[C@@H](C(C)C)[C@H](CNS(=O)(=O)c4ccccc4)C=C3C)[nH]c2c1	10µM*
COc1cc(CN2CCc3nc(N4CCN(C)CC4)[nH]c(=O)c3CC2)cc(OC)c1OC	i[5.79 µM]
COC[C@@H]1CN(Cc2ccc(F)cc2F)C[C@H]1C(=O)NC1CC1	-29%
O=C(NCCN1CCOCC1)C1CCCN(C2CCN(Cc3ccncc3)CC2)C1 (centres undefined)	-15%
CCC1=C(C(=O)OC)C(c2ccccc2)N2C(CC(=O)NCc3cccc(F)c3)=CSC2=N1 (centres undefined)	4µM*
O=C(N1CCC(F)CC1)C1(c2ccc(Cl)cc2)CCOCC1	-4%
CCc1cc(=O)n(CC(=O)N2CCN(c3ccc(F)cc3)CC2)c(N2CCOCC2)n1	i
COc1ccc2cc1Nc1ccc(cc1)C[C@H](NCc1cccc(O)c1)C(=O)N(C)[C@@H](C(=O)Nc1ccccc1)C2	4.5µM*
Cc1cccc(NC(=O)Cn2cccc2-c2nc(-c3ccc(F)cc3)no2)c1C	-14%
O=C1NCCCCCCN(Cc2ccncc2)[C@@H]2CN(C3CCOCC3)CC[C@H]12	i
COCCOC1CCN(C(=O)NCc2ccc(C)cc2)CC1	-2%
O=C(CCc1ccccc1)N(Cc1cccnc1)c1nc2c(F)cc(F)cc2s1	10µM*
CC(C)c1noc([C@@H]2C[C@H]3C(=O)NCCCCCCN(C(=O)CC4CCCCC4)[C@H]3C2)n1	i
